Inconclusive results are not listed. Active and inactive are the calls of the source. Calls come from the whole dose curve; as a rule, active = well fitted inhibition curve with a large enough effect; inconclusive = small, poorly fitted or top-dose-only effect; inactive = no such curve, though single readings can be large or run the other way.
Potency is the fitted concentration of half-maximal effect.

Cytochrome P450 3A4 (Homo sapiens), sequence (P08684 whole entry, looked up): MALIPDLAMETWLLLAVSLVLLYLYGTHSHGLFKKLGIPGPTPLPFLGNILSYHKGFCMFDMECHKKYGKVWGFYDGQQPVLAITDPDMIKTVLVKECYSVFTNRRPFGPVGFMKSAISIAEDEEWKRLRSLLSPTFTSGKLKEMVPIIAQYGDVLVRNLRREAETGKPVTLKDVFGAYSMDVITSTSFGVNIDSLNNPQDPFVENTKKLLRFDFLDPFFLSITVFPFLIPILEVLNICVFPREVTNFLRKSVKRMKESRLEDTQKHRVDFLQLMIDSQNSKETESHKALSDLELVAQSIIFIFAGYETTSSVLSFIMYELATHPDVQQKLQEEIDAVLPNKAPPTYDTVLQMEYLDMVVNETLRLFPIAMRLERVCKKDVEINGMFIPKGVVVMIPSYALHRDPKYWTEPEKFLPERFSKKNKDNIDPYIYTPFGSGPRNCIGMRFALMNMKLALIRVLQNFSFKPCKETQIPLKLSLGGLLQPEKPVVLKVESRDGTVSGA

This assay concerns the target Cytochrome P450 3A4 (Homo sapiens) (UniProt P08684). Kind of assay: qHTS Assay for Inhibitors and Substrates of Cytochrome P450 3A4 (AID 884). Note: nearly all actives have a fitted effect of over 50% in size. The following applies: recombinant CYP3A4, Luciferin-PPXE luminescence; series mostly up to 57.1 µM. Here is the method:
NIH Molecular Libraries Screening Centers Network [MLSCN]
NIH Chemical Genomics Center [NCGC]
The P450 gene superfamily is involved in the metabolism and clearance of xenobiotics. This assay used human CYP3A4 to measure the dealkylation of luciferin-6' phenylpiperazinylyl (Luciferin-PPXE; […]) to luciferin. The luciferin is then measured by luminescence after the addition of a luciferase detection reagent. Luciferin-PPXE concentration in the assay was equal to its KM for CYP3A4. Inhibitors and some substrates limit the production of luciferin, and decrease measured luminescence.
NCGC Assay Protocol Summary:
Two uL of enzyme and substrate mix (final concentrations: 20nM CYP3A4, 25uM Luciferin-PPXE, 200mM KPO4) were dispensed into a white, solid bottom 1536-well microtiter plate. 23nL of compound was transferred by a pin tool. The plate was incubated at RT for 10 min. Two uL of an NADPH regeneration solution (Promega supplied reagent) was dispensed and the reaction was allowed to continue for 60 min at RT. Then the reaction was stopped by reconstituted luciferin detection buffer. After another 20 min of incubation the plate was read on the ViewLux (Perkin Elmer) at 60 sec exposure and 2x2 binning. This protocol was carried out with Promega-Glo reagents and further information can be found at http://www.promega.com/tbs/tb325/tb325.pdf. Data were normalized to the to AC100 inhibition (57 uM ketoconazole).
Keywords: P450, CYP3A4, Luciferase, MLSMR, MLSCN, NIH Roadmap, qHTS, NCGC
In the case of `Cc1ccc([N+](=O)[O-])c(C)c1`, the Potency entry is “inactive”. The value for `CC(C)Cn1c(N)c(C(=O)COC(=O)c2cc(-c3ccco3)nc3ccccc23)c(=O)n(C)c1=O` was 15.8 µM (active). With `COc1ccc2[nH]cc(CCNc3cc(-c4ccccc4OC)ncn3)c2c1`, the Potency is 6.31 µM (active).

On to `COc1ccc2[nH]cc(CCNc3nc(-c4ccccc4OC)nc4ccccc34)c2c1`, for which the Potency is 2.51 µM (active). In the case of `COC(=O)CCCCC(=O)OC` it was “inactive”; in that of `CN(C)c1ncc2nc(CCc3ccccc3)c(=O)n(-c3ccccc3)c2n1`, 6.31 µM (active). The value for `C=CCc1ccc(OC)c(OC)c1` was “inactive”; that for `COCC(=O)O` was “inactive”. For `Clc1ccccc1-c1nc(Nc2ccncc2)c2ccccc2n1`, the Potency is 3.98 µM (active). Consider `CCCCCCCCCCCC(=O)O`, for which the Potency result is “inactive”.

As for `O=C(c1cnccn1)N1CCC[C@@]2(CCN(c3cccc(-c4ccccc4)c3)C2)C1`, the Potency was 3.98 µM (active). On to `O=S(=O)(O)C1CCNCC1`, for which the Potency entry was “inactive”. In the case of `COc1ccc2[nH]cc(CCNc3ncncc3-c3ccccc3Cl)c2c1` it was 0.398 µM (active); in that of `Cc1ccccc1-c1nc(Nc2ccncc2)c2ccccc2n1`, 6.31 µM (active). Consider `COc1cccc(-c2nc(NCc3cccnc3)c3ccccc3n2)c1`, for which the Potency was 2 µM (active). As for `COc1ccc(/C=C/C(=O)c2cccs2)c(OC)c1`, the Potency was 6.31 µM (active). As to `CCC(O)OC(O)CC` (stereo not given), the Potency result is “inactive”. In the case of `Cc1ccccc1C` it was “inactive”; in that of `CC(C)=CCc1c(O)cc(O)c2c1O[C@H](c1ccccc1)CC2=O`, 12.6 µM (active). The value for `CCO` was “inactive”; that for `COc1ccc(-c2oc3ccc(C)cc3c(=O)c2O)cc1OC` was 3.98 µM (active); that for `COc1cccc(-c2cncnc2NCCc2c[nH]c3ccc(OC)cc23)c1` was 0.501 µM (active). `Cc1ccc(N)c([N+](=O)[O-])c1`: the Potency result was “inactive”. As for `CC1=C(C(=O)OCc2ccccc2)C(c2ccc(C(C)(C)C)cc2)NC(=O)N1CCCCCC(=O)O` (stereo not given), the Potency result was “inactive”. In the case of `CN(Cc1ccco1)c1ncnc2ccc(-c3cccc(NS(C)(=O)=O)c3)cc12` it was 5.01 µM (active). Take `COc1cccc(-c2ccc3ncnc(NCc4ccc(OC)cc4OC)c3c2)c1`: the Potency is 2.51 µM (active). The value for `CC(=O)OC/C=C(\C)CCC=C(C)C` was “inactive”; that for `COc1ccccc1CNc1ncncc1-c1ccccc1Cl` was 0.199 µM (active). `FC(F)(F)c1ccccc1-c1nc(NCc2cccnc2)c2ccccc2n1`: the Potency is 2 µM (active). In the case of `COc1cc2c(cc1OC)C1C(=O)c3ccc4c(c3OC1CO2)C=CC(C)(C)O4` (stereo not given), the Potency is 31.6 µM (active). For `Clc1ccccc1-c1nc(-n2ccnc2)c2ccccc2n1`, the Potency was 0.501 µM (active). Take `C=C(C)C1CC=C(C)C(O)C1` (stereo not given): the Potency entry is “inactive”. Consider `O[C@@H]([C@H](O)[C@@H](O)CBr)[C@@H](O)CBr`, for which the Potency result is “inactive”. The value for `COc1ccc(-c2nc3cnc(N4CCN(C)CC4)nc3n(CCc3ccccc3)c2=O)cc1` was “inactive”. Regarding `O=C1CC(c2ccccc2)Oc2ccccc21` (stereo not given), the Potency result is “inactive”. Regarding `CCC(C)c1ccccc1O` (stereo not given), the Potency entry is “inactive”. In the case of `COc1ccc(CNc2cc(-c3cccc(NS(C)(=O)=O)c3)ncn2)c(OC)c1` it was 2.51 µM (active); in that of `Nc1ccc(S(=O)(=O)O)cc1`, “inactive”. For `Clc1cc(Cl)c(Cl)cc1Cl`, the Potency entry was “inactive”. Turning to `Cc1cnc(CNc2ncnc3ccc(-c4ccccc4C)cc23)cn1`, the Potency was 3.98 µM (active).

Values taken from PubChem BioAssay (NCATS).
